# In PubChem BioAssay AID1511 (Johns Hopkins Ion Channel Center, 2009):
# Out of some 310,000 compounds screened, about 1,600 (0.52%) were called active. This excerpt belongs to a sample that is enriched for actives. Unmarked numbers belong to inactive results.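 How the source made its calls: active means activation above the mean of controls blocked by dofetilide plus 5 SD; inactive means the rest.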
# Molecular target: Voltage-gated inwardly rectifying potassium channel KCNH2 (Homo sapiens) (UniProt Q12809)
# Experiment: compounds relieving dofetilide block of hERG – cell-based, CHO-hERG, FluxOR thallium flux, dofetilide IC70, primary screen (AID 1511);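 further: thallium influx through hERG after potassium depolarization seen as dye fluorescence rise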
# Details: dofetilide IC70 present, at 10 µM, stronger effect = higher value
# Sequence of Voltage-gated inwardly rectifying potassium channel KCNH2 (Homo sapiens) (Q12809 whole entry, looked up): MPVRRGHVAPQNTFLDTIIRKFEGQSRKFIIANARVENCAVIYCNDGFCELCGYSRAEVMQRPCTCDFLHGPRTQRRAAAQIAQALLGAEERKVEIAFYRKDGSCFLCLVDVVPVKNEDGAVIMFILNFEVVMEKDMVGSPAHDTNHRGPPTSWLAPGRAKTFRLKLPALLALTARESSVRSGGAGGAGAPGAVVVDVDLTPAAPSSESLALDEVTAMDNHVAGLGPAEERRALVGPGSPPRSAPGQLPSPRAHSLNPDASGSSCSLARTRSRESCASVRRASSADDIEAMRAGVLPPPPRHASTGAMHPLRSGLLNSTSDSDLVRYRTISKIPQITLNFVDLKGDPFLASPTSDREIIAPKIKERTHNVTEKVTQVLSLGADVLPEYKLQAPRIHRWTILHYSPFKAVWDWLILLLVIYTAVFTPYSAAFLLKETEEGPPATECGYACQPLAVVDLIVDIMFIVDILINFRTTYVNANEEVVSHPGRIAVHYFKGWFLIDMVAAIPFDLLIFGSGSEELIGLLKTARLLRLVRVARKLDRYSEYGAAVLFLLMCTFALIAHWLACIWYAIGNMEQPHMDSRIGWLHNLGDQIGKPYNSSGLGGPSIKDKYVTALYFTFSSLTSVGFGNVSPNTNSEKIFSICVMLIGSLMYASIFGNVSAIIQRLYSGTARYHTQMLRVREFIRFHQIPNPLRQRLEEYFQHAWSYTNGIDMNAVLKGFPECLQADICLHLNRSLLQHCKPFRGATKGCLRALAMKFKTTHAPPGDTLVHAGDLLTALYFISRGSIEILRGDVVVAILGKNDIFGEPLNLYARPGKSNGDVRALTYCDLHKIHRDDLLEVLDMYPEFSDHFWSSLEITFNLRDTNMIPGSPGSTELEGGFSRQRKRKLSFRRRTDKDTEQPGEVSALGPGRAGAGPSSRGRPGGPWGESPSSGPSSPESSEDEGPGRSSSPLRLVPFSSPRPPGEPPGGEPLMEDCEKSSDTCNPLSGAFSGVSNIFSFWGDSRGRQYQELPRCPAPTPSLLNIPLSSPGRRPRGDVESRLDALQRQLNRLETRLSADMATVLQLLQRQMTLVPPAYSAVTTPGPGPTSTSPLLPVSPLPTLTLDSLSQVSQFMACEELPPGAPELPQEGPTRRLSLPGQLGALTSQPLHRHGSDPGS
row,SMILES,"activation (rescue from dofetilide block), less the hit threshold"
1,COc1ccc(C(=O)N2CCCN(C)CC2)c(OC)c1,0.38%
2,NS(=O)(=O)c1cccc(NC(=O)CC23CC4CC(CC(Br)(C4)C2)C3)c1,-7.94%
3,CC(C)C(C(=O)NCc1ccco1)N(CC1CCCO1)C(=O)CNS(=O)(=O)c1ccc(F)cc1 (centres undefined),0.16%
4,COc1ccc(CCNC(=O)CSCc2ccc(Br)cc2)cc1OC,-9.1%
5,Cc1cccc(C(=O)NCCCN(C)CCCNC(=O)c2cccc(C)c2)c1,-3.82%
6,Cc1nc(-c2ccc(Cl)cc2)sc1C(=O)NN,-10.7%
7,S=c1ccc2ccccc2[nH]1,-11.4%
8,CC(C)C(NC(=O)c1ccc(Cl)cc1)C(=O)O (centres undefined),-8.13%
9,c1ccc(NCc2cccc3ccccc23)nc1,-3.89%
10,CCSc1ccccc1C(=O)NCc1ccc(OC)cc1,0.47%
11,OC(c1nnc(-c2ccccc2)o1)c1cccs1 (centres undefined),-10.2%
12,Cc1cc(NC(=O)CSc2nc3cc(Cl)ccc3c(=O)n2Cc2ccco2)no1,6.67% (active)
13,COc1ccc(C2(O)C(=O)Nc3ccccc32)cc1 (centres undefined),4.63% (active)
14,Cc1cccc(C)c1NC(=O)CS(=O)CC(=O)N1CCN(c2ccccc2)CC1 (centres undefined),-5.6%
15,Cn1c(SCC(=O)N2CCCC2)nnc1-c1ccc2c(c1)OCO2,-8.24%
16,O=C1c2cccnc2C(=O)N1Cc1cccs1,-8.43%
17,O=C(CN(CC1CCCO1)C(=O)CNS(=O)(=O)c1ccc(F)cc1)NCc1ccco1 (centres undefined),4.78% (active)
18,COc1ccc2cc(C(=O)NCC3CCCO3)[nH]c2c1 (centres undefined),-3.17%
19,O=C(O)CCCCOn1ccnc1,-8.74%
20,CC(C)NC(=O)CCCn1c(=S)[nH]c2cc3c(cc2c1=O)OCO3,-9.07%
21,Cc1ccc(/C=N/NC(=O)c2cc3ccccc3cc2O)o1,41.5% (active)
22,CCC(C(=O)N1CCOCC1)n1c(C(=O)OC)cc2occc21 (centres undefined),-6.73%
23,O=C(/C=C/c1ccco1)NC(=S)Nc1ccccc1Br,0.92%
24,CCOC(=O)c1c(NC(=S)Nc2ccccc2)sc2c1CCN(C)C2,-15.5%
25,Cc1cccc(NC(=O)c2ccc3ccccc3n2)n1,-1.08%

row,SMILES,"activation (rescue from dofetilide block), less the hit threshold"
1,O=C(CN(CC1CCCO1)C(=O)CNS(=O)(=O)c1ccccc1)NCc1ccccc1 (centres undefined),-7.03%
2,CCOc1ccc2nc(N(CCCN(C)C)C(=O)c3ccc(C(=O)c4ccccc4)cc3)sc2c1,-26.7%
3,Cc1nc2ccc(C(=O)O)cc2[nH]1,6.97% (active)
4,Cc1cccc(NC(=O)NC(=S)NC(=O)c2ccccc2)c1,-0.76%
5,N#Cc1c(-c2ccc(F)cc2)cc(C2CC2)nc1SCC(=O)c1cccs1,8.07% (active)
6,Cc1onc(-c2ccc(Cl)cc2)c1-c1ccnn1S(=O)(=O)c1ccc(Cl)cc1,-7.23%
7,CN(C)c1cc(N)c2ccccc2n1 (tested in a mixture with another compound),5% (active)
8,CCOc1ccc(CCN2C(=O)c3cccnc3C2=O)cc1OCC,-5.29%
9,O=C(Cn1ccc2cc(S(=O)(=O)N3CCCC3)ccc21)NCc1ccccc1,-5.85%
10,Cc1cc(=O)oc2c1c(C)nn2-c1ccc(Cl)cc1,-1.68%
11,CN(C)c1nc(=Nc2cccc(Cl)c2)ss1,40.5% (active)
12,CCc1cc2c(=O)c(-c3ccon3)c(N)oc2cc1OC,5.25% (active)
13,C=CCC1=C/C(=C\c2c(N)n3nc(CC(=O)N4CCOCC4)sc3nc2=O)C=C(OC)C1=O,-8.72%
14,Cc1nc2ccc(C(=O)N/N=C/c3ccc(O)cc3)cc2[nH]1,-13.1%
15,Cc1ccc(NC(=O)CSCC(=O)NC2CCCCC2)cc1,-3.26%
16,Cn1c(SCC(=O)N2CCOCC2)nnc1-c1ccc2ncccc2c1,-4.81%
17,Cc1ccc(CNC(=O)CCNS(=O)(=O)c2cccc3nonc23)cc1,-9.61%
18,CCCCNC(=O)CCn1c(=S)[nH]c2cc3c(cc2c1=O)OCO3,-6.01%
19,CCc1nnc(NC(=O)c2c(O)c3c([nH]c2=O)CCCC3)s1,-12.7%
20,CC(=O)N1CCN(S(=O)(=O)c2ccc(C)c([N+](=O)[O-])c2)C1C(C)C (centres undefined),-8.18%
21,C=CCNC(=S)NNC(=O)c1cc(Cl)ccc1OC,-3.41%
22,CC(C)C(=O)Nc1nnc(Sc2ccc(N(C)C)cc2)s1,-6.31%
23,O=S(=O)(NCCCc1ccccc1)c1ccc(Br)cc1,-3.29%
24,Cc1cccc(NC(=S)NCCN(C2CCCCC2)C2CCCC2)c1,-7.92%
